Measurements from PubChem BioAssay (EPA / NIEHS).
Results filed as inconclusive are left out. The source made the active and inactive calls. The calls were made as follows, unless noted: active = hit-call score of the fitted dose curve at least 0.9, where 1 is the maximum; inactive = score below 0.9.

Tests used:
[1] = target: Paired box protein Pax-6 (Homo sapiens) (UniProt P26367); assay: ATG_Pax6_CIS: Attagene CIS-FACTORIAL HepG2 Assay for human Paired Box 6 (PAX6) (AID 2282956); details: HepG2 CIS-FACTORIAL PAX6 reporter transcription, RNA readout; actives raise or lower the signal
Paired box protein Pax-6 (Homo sapiens), sequence (P26367 whole entry, looked up): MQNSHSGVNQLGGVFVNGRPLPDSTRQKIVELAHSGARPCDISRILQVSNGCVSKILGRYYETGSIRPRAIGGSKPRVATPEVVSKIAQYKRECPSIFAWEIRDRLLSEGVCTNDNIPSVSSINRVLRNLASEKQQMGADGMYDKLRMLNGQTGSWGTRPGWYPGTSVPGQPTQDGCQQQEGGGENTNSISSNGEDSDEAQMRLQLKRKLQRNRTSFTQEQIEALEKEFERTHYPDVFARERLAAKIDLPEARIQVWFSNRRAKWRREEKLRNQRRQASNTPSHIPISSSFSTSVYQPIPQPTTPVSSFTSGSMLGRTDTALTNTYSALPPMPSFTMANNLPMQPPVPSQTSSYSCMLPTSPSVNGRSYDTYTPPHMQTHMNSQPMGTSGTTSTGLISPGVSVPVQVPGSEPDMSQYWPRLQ
Method in brief: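 HepG2 cells transiently transfected with multiplexed cis-promoter reporter units (endogenous TF activity) were dosed for 24 h. Reporter mRNA was quantified by RT-PCR, 6-FAM labeling, HpaI digestion and capillary electrophoresis; bidirectional fitting versus DMSO baseline.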

[2] = ATG_PXRE_CIS: Attagene CIS-FACTORIAL HepG2 Assay for human Pregnane X Receptor Element (PXRE) (AID 2282957); details: HepG2 Attagene CIS-FACTORIAL PXRE reporter, mRNA; actives raise or lower the signal
Method in brief: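 Transfect HepG2 with MRTUs (cis promoter elements); dose chemical, incubate 24 h; isolate RNA, RT with oligo(dT), PCR, 6-FAM label, HpaI cut, CE. Gain/loss fit vs DMSO.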

[3] = ATG_PPRE_CIS: Attagene CIS-FACTORIAL HepG2 Assay for human Peroxisome Proliferator-activated Response Element (PPRE) (AID 2282958); details: HepG2 PPRE cis-element reporter, Attagene transcription factor profiling; actives raise or lower the signal
Method in brief: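 After human HepG2 hepatoma cells were transiently transfected with cis-promoter reporter constructs, they were exposed to test chemicals for 24 hours. Reporter RNA was then reverse-transcribed, PCR-amplified, FAM-labeled, HpaI-digested and quantified by capillary electrophoresis.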

[4] = ATG_RORE_CIS: Attagene CIS-FACTORIAL HepG2 Assay for human RAR-related Orphan Receptor Element (RORE) (AID 2282959); details: HepG2 Attagene cis-factorial RORE reporter, mRNA; actives raise or lower the signal
Method in brief: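 Measured here: transcript induction of a cis-regulated reporter in HepG2 cells transiently transfected via FuGene 6. After 24 h, RNA was processed by RT-PCR and fluorescent capillary electrophoresis; DMSO defined baseline activity.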

[5] = ATG_Sox_CIS: Attagene CIS-FACTORIAL HepG2 Assay for human SRY-box transcription factor (SOX) (AID 2282960); details: HepG2 Attagene cis-factorial SOX reporter, mRNA; actives raise or lower the signal
Method in brief: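 Using transiently transfected HepG2 cells, reporter transcription driven by cis elements was assessed 24 h after dosing. Signal was fluorescence of capillary-separated RT-PCR products, with DMSO defining baseline activity.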

[6] = target: Transcription factor Sp1 (Homo sapiens) (UniProt P08047); assay: ATG_Sp1_CIS: Attagene CIS-FACTORIAL HepG2 Assay for human Specificity Protein 1 (Sp1) (AID 2282961); details: HepG2 Sp1 cis-reporter transcription, actives raise or lower the signal
Transcription factor Sp1 (Homo sapiens), sequence (P08047 whole entry, looked up): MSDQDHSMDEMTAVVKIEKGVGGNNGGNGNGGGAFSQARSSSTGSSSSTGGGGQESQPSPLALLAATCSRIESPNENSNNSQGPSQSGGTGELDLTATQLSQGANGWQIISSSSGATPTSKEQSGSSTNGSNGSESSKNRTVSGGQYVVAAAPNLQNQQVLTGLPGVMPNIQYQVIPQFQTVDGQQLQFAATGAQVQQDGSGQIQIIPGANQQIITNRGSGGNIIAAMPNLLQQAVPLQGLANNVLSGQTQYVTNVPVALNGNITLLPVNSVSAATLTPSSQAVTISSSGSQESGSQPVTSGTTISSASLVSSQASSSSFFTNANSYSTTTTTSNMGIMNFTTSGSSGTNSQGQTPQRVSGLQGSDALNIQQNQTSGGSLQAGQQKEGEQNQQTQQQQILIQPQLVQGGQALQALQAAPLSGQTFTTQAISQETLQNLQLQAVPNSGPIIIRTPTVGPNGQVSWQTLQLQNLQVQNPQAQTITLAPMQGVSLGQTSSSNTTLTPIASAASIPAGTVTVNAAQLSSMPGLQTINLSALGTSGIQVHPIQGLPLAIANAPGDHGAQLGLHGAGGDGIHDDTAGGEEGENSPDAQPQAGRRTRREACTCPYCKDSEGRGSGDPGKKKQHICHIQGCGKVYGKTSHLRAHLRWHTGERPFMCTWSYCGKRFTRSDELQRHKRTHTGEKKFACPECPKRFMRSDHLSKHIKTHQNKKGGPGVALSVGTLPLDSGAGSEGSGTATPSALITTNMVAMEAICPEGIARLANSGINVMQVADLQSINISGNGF
Method in brief: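 After transient transfection of HepG2 cells with cis-promoter reporter units and 24 h chemical treatment, reporter transcripts were quantified by RT-PCR and capillary electrophoresis fluorescence. Gain- and loss-of-signal fitted against DMSO.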

[7] = ATG_SREBP_CIS: Attagene CIS-FACTORIAL HepG2 Assay for human Sterol Regulatory Element Binding (SREBP) (AID 2282962); details: HepG2 Attagene cis-factorial SREBP reporter, mRNA; actives raise or lower the signal
Method in brief: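 HepG2 cells transiently transfected with multiplexed cis-element reporter units report endogenous transcription factor activity. After 24 h of chemical exposure, reporter mRNA was quantified by RT-PCR, 6-FAM labelling, HpaI digestion and capillary electrophoresis; bidirectional fits used DMSO as baseline.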

[8] = target: Signal transducer and activator of transcription 3 (Homo sapiens) (UniProt P40763); assay: ATG_STAT3_CIS: Attagene CIS-FACTORIAL HepG2 Assay for human Signal Transducer and Activator of Transcription 3 (STAT3) (AID 2282963); details: HepG2, Attagene cis-factorial STAT3 reporter transcription; actives raise or lower the signal
Signal transducer and activator of transcription 3 (Homo sapiens), sequence (P40763 whole entry, looked up): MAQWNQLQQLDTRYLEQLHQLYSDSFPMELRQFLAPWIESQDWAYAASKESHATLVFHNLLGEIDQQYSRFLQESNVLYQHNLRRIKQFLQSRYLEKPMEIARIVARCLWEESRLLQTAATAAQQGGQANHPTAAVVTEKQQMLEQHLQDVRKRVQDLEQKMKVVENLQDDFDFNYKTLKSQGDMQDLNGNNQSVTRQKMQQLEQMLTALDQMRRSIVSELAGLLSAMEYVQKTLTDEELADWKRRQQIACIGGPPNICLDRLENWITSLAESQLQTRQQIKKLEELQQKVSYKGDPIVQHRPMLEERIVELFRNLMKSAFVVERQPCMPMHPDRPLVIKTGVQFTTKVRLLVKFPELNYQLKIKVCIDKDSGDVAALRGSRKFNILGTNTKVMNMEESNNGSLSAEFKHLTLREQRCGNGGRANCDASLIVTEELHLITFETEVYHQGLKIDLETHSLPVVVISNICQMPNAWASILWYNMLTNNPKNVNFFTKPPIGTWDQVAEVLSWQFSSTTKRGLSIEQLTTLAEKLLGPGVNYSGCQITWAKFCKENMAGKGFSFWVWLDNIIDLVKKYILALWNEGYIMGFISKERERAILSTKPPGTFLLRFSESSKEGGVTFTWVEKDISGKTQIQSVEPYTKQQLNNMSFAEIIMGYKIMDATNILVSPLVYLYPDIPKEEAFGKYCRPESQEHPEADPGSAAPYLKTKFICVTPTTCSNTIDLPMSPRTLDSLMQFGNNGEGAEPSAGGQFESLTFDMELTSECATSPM
Method in brief: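 Endogenous STAT3-responsive cis-element activity was read in transiently transfected HepG2 cells after 24 h treatment. Reporter transcripts were quantified via RT-PCR and capillary electrophoresis, with DMSO as negative control and bidirectional curve fitting.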

[9] = ATG_TCF_b_cat_CIS: Attagene CIS-FACTORIAL HepG2 Assay for human T-Cell-Factor with beta-catenin (TCF/b-cat) (AID 2282965); details: HepG2 TCF/beta-catenin cis-reporter transcription, actives raise or lower the signal
Method in brief: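 Endogenous transcription factor activity is captured through cis-promoter reporter constructs transiently introduced into human HepG2 liver cells. Induced reporter mRNA is measured after 24 h and fitted bidirectionally relative to DMSO.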

[10] = ATG_TAL_CIS: Attagene CIS-FACTORIAL HepG2 Assay for human TAL Basal Promoter (AID 2282966); details: HepG2 Attagene cis-factorial TAL promoter reporter; actives raise or lower the signal;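 also: background control endpoint measuring basal TAL promoter reporter mRNA not a specific factor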
Method in brief: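 Fluorescence of labelled reporter cDNA fragments, resolved by capillary electrophoresis, gave the readout. Human HepG2 liver cells carried transiently transfected cis-element reporter units and were treated for 24 hours; activity was fitted bidirectionally against DMSO.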

[11] = ATG_TGFb_CIS: Attagene CIS-FACTORIAL HepG2 Assay for human Transforming Growth Factor (TGF) (AID 2282967); details: HepG2 Attagene CIS TGFb reporter, mRNA transcription; actives raise or lower the signal
Method in brief: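 Readout: fluorescently labeled reporter cDNA fragments resolved by capillary electrophoresis after RT-PCR. Transfected HepG2 cells dosed for 24 h; endogenous TF activity at TGFB1-linked cis element; gain or loss fitted relative to DMSO.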

[12] = ATG_VDRE_CIS: Attagene CIS-FACTORIAL HepG2 Assay for human Vitamin D Receptor Element (VDRE) (AID 2282968); details: HepG2 VDRE cis-reporter transcription, actives raise or lower the signal
Method in brief: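 Reporter mRNA induction, quantified by capillary electrophoresis of fluorescently labelled RT-PCR products, was read 24 h after dosing HepG2 cells carrying transiently transfected cis-regulated reporter units; gain or loss relative to DMSO.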

[13] = target: Nuclear receptor subfamily 1 group I member 3 (Homo sapiens) (UniProt Q14994); assay: ATG_CAR_TRANS: Attagene TRANS-FACTORIAL HepG2 Assay for human Constitutive Androstane Receptor (CAR) (AID 2282969; active = hit-call score of the fitted dose curve at least 0.9, where 1 is the maximum;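 also: activators raise reporter mRNA above DMSO so AC50 marks induction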); details: HepG2 Attagene TRANS-FACTORIAL CAR reporter
Nuclear receptor subfamily 1 group I member 3 (Homo sapiens), sequence (Q14994 whole entry, looked up, the tested form may be a part): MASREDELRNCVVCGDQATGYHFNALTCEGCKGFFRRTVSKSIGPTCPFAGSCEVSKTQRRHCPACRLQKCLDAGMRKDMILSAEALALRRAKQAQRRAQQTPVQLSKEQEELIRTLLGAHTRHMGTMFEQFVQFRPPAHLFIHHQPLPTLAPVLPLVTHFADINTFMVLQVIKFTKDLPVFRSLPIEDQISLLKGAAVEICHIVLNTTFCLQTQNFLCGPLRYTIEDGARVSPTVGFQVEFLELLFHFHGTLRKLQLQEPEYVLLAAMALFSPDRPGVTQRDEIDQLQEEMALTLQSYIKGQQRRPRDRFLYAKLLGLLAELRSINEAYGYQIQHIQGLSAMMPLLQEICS
Method in brief: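 Readout is reporter mRNA induction, quantified by fluorescent primer extension and capillary electrophoresis after RT-PCR. Cells were HepG2 transiently carrying chimeric NR-Gal4 constructs with GAL4-UAS reporters, treated for 24 h; activity scored upward from DMSO.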

[14] = target: X-box-binding protein 1 (Homo sapiens) (UniProt P17861); assay: ATG_Xbp1_CIS: Attagene CIS-FACTORIAL HepG2 Assay for human X-box Binding Protein 1 (XBP1) (AID 2282972); details: HepG2 XBP1 cis-element reporter, Attagene multiplex; actives raise or lower the signal
X-box-binding protein 1 (Homo sapiens), sequence (P17861 whole entry, looked up): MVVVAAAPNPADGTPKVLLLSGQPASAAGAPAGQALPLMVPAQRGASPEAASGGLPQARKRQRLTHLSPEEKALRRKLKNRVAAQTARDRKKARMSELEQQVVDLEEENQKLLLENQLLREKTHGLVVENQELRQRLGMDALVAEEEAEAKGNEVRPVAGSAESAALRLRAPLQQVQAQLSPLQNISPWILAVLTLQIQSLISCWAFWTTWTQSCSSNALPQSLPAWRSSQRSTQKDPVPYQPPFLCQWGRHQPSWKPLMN
Method in brief: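 HepG2 cells transiently transfected with cis-regulated multiple reporter transcription units; endogenous transcription factor activity measured 24 hours after chemical dosing. Reporter mRNA quantified by RT-PCR, 6-FAM primer extension, HpaI digestion and capillary electrophoresis; bidirectional fitting versus DMSO.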

[15] = ATG_M_19_TRANS: Attagene TRANS-FACTORIAL HepG2 Assay for M19 Transcription Factor (Internal Marker) (AID 2282974; active = hit-call score of the fitted dose curve at least 0.9, where 1 is the maximum); details: HepG2 Attagene TRANS-FACTORIAL M19 internal marker reporter
Method in brief: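 Gain-of-signal in reporter mRNA, relative to DMSO, was scored from capillary electrophoresis fluorescence. HepG2 cells carried transiently transfected multiple reporter transcription units and were incubated with test chemicals for 24 h.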

[16] = ATG_GAL4_TRANS: Attagene TRANS-FACTORIAL HepG2 Assay for GAL4 (Internal Marker) (AID 2282976; active = hit-call score of the fitted dose curve at least 0.9, where 1 is the maximum); details: HepG2 Attagene TRANS GAL4 internal marker reporter
Method in brief: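 First, HepG2 cells were transfected with reporter units under GAL4-UAS control. Next, they were treated with chemical for 24 h. Finally, RNA was reverse-transcribed, PCR-amplified, FAM-labelled and resolved by capillary electrophoresis, with induction scored against DMSO.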

[17] = target: Estrogen-related receptor gamma (Homo sapiens) (UniProt P62508); assay: ATG_ERRg_TRANS: Attagene TRANS-FACTORIAL HepG2 Assay for human Estrogen-Related Receptor gamma (ERRg) (AID 2282977; active = hit-call score of the fitted dose curve at least 0.9, where 1 is the maximum;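 also: hits increase reporter signal over DMSO so potencies reflect activators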); details: HepG2 Attagene TRANS reporter, ERRg transactivation
Estrogen-related receptor gamma (Homo sapiens), sequence (P62508 whole entry, looked up, the tested form may be a part): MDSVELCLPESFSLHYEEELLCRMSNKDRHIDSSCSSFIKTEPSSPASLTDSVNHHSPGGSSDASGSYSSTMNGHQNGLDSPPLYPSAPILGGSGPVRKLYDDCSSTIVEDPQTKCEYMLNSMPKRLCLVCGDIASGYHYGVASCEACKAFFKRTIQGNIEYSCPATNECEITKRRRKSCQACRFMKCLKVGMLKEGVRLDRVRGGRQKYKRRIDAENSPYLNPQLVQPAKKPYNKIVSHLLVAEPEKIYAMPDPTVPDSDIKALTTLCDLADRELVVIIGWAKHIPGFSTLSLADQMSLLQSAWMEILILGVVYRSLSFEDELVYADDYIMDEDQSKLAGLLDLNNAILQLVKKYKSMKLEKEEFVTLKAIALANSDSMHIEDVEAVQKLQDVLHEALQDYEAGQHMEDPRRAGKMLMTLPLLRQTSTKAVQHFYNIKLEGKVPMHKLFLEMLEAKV
Method in brief: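 HepG2 cells transiently transfected with multiplexed GAL4-UAS reporter units driven by chimeric NR-Gal4 proteins; 24 h exposure. Reporter mRNA quantified by RT-PCR, fluorescent labelling, HpaI digestion and capillary electrophoresis; gain of signal vs DMSO.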

[18] = ATG_TA_CIS: Attagene CIS-FACTORIAL HepG2 Assay for human TA Basal Promoter (AID 2282964); details: HepG2 Attagene CIS-factorial TA basal promoter reporter; actives raise or lower the signal
Method in brief: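 Transfected HepG2, 24 h compound exposure; RNA → RT-PCR → FAM primer extension → HpaI cut → CE fluorescence. Gain/loss-of-signal fitted against DMSO negative control. Background-control readout.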

[19] = target: Steroid hormone receptor ERR1 (Homo sapiens) (UniProt P11474); assay: ATG_ERRa_TRANS: Attagene TRANS-FACTORIAL HepG2 Assay for human Estrogen-Related Receptor alpha (ERRa) (AID 2282971; active = hit-call score of the fitted dose curve at least 0.9, where 1 is the maximum); details: HepG2 Attagene TRANS reporter, ERRa transactivation
Steroid hormone receptor ERR1 (Homo sapiens), sequence (P11474 whole entry, looked up, the tested form may be a part): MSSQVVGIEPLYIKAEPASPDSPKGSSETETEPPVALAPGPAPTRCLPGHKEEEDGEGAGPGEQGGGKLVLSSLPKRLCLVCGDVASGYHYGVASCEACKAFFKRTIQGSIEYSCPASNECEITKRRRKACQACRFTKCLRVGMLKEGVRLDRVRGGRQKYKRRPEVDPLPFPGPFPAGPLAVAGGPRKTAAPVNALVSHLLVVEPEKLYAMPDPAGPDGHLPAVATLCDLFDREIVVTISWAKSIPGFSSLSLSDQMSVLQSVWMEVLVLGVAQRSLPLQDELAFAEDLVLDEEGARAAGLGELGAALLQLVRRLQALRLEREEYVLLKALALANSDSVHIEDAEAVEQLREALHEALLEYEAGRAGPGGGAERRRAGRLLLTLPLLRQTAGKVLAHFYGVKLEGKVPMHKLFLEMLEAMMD
Method in brief: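 Reporter transcript induction was quantified by RT-PCR and capillary electrophoresis of FAM-labelled, HpaI-cut products after 24 h treatment of HepG2 cells carrying transiently transfected GAL4-UAS reporter units and an exogenous ERRa-Gal4 fusion; activity scored as increase over DMSO.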

Measured: AC50

C[C@H]1C[C@@H](O)CC(C)(C)C1
active: [2] 68.4 µM
not listed: [18] | [19]
inactive: all other assays above

CCCCCCCCCCCCS(=O)(=O)Cl
not listed: [7] | [13] | [16] | [17] | [18] | [19]
inactive: all other assays above

COc1ccc(N)c([N+](=O)[O-])c1
not listed: [7] | [17] | [19]
inactive: all other assays above

CCCCCC(=O)CC
active: [2] 33.4 µM
not listed: [7] | [13] | [15] | [16] | [17] | [19]
inactive: all other assays above

CCCCC1CCC(O)CC1 (stereo not drawn)
not listed: [7] | [9] | [13] | [15] | [17] | [19]
inactive: all other assays above

C=CC(=C)CCCC(C)(C)OC(C)=O
not listed: [7] | [9] | [13] | [16] | [17]
inactive: all other assays above

Cc1ncc([N+](=O)[O-])n1CCO
not listed: [7] | [12] | [15]
inactive: all other assays above

CC(C=O)Cc1ccc(C(C)(C)C)cc1 (stereo not drawn)
active: [2] 27.6 µM
not listed: [13] | [15] | [16] | [17] | [18] | [19]
inactive: all other assays above

CN(C)C(=S)SC(=S)N(C)C
active: [2] 73.8 µM | [3] 46.2 µM
not listed: [9] | [16] | [17] | [18] | [19]
inactive: all other assays above

CCCCCCOCCOCCO
not listed: [7] | [12] | [13] | [16] | [17] | [19]
inactive: all other assays above

CC=CC=CCOC(=O)C(C)C
active: [2] 25 µM
not listed: [7] | [13] | [17] | [19]
inactive: all other assays above

COc1ccc(CCN2CCC(Nc3nc4ccccc4n3Cc3ccc(F)cc3)CC2)cc1
active: [7] 2.12 µM
not listed: [6] | [13] | [15]
inactive: all other assays above

CC(C)=CCCC(C)CCOC=O (stereo not drawn)
active: [2] 100 µM
not listed: [15] | [16] | [17] | [18] | [19]
inactive: all other assays above

CC1CCC(C(C)C)C(O)C1 (stereo not drawn)
not listed: [9] | [13] | [15] | [17] | [19]
inactive: all other assays above

C=C(C)C(=O)OCC(CC)(COC(=O)C(=C)C)COC(=O)C(=C)C
active: [2] 10.6 µM
not listed: [6] | [12] | [13] | [17] | [18] | [19]
inactive: all other assays above

CS(C)=O
not listed: [6] | [13] | [16] | [17] | [19]
inactive: all other assays above

C=CCCCCCCCCCC
not listed: [4] | [12] | [17] | [19]
inactive: all other assays above

COC(=O)c1cccnc1
not listed: [4] | [13]
inactive: all other assays above

O=C1CCCC=CCCCCCCCCCC1
active: [2] 9.05 µM | [9] 49.3 µM | [12] 18.4 µM | [14] 55.6 µM
not listed: [6] | [13] | [15] | [16] | [17] | [19]
inactive: all other assays above
